In the library only some 19% were active in any assay of this set; here they are far more common.
MCF10A rerep – A quantitative high throughput screen for small molecules that induce DNA re-replication in MCF 10a normal breast cells; MCF 10A DNA re-replication, Hoechst nuclear intensity, 48 h; Potency, µM (titrated, usually from 46.1 µM), actives largely listed as activators; 2.9% of 350,000 active; AID 624296, 2012; note: nearly all actives have a fitted effect of over 50% in size
SW480 rerep – A quantitative high throughput screen for small molecules that induce DNA re-replication in SW480 colon adenocarcinoma cells; SW480 DNA re-replication, Hoechst DNA content imaging, 48 h; Potency, µM (series often up to 46.1 µM), hits mostly activators; 1.8% of 340,000 active; note: nearly all actives have a fitted effect of over 55% in size
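Per well, 250 cells were exposed to pinned compound for 48 hr. Nuclear DNA was visualised with Hoechst (40 min, 37 C) and total object intensity recorded by fluorescence scanning.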
IL1B secr inh – qHTS for Inhibitors of Inflammasome Signaling: IL-1-beta AlphaLISA Primary Screen. AID 743279, 2014. THP-1 LPS/ATP IL-1B secretion, AlphaLISA, 16 h; active compounds read low. 4.7% of 360,000 active. activity change, % at 57.5 µM; in the data active = activity change below about -50%; inconclusive = mostly about -30% to -49%
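THP-1 cells pretreated 1 hr with compounds (up to 57.5 uM final), then stimulated with LPS (250 ng/mL final) plus ATP (1.25 mM final); secreted IL-1B measured by AlphaLISA after 16 hr, decreased signal indicating inhibition.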
DT40 TDP1 no CPT – qHTS for Inhibitors of human tyrosyl-DNA phosphodiesterase 1 (TDP1): qHTS in cells in absence of CPT; DT40 Tdp1-/- hTDP1 cells, no CPT, ATP luminescence, 48 h; AID 686978, 2013; Potency, µM (titrated, usually from 46.2 µM), usual class: inhibitors; 15% of 420,000 active; note: nearly all actives have a fitted effect of over 55% in size
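No-CPT arm: Tdp1-/-;hTDP1 DT40 cells (400/well) plus compounds, incubated ≥48 hr at 37 °C. Readout CellTiter-Glo luminescence.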
TDP1 cell CPT – qHTS for Inhibitors of human tyrosyl-DNA phosphodiesterase 1 (TDP1): qHTS in cells in presence of CPT | chicken DT40 Tdp1-/-;hTDP1 cells + 20 nM CPT, ATP luminescence, 48 h | Potency, µM (titrated, usually from 46.2 µM), hits mostly inhibitors | 12% of 420,000 active; note: nearly all actives have a fitted effect of over 55% in size
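Chicken DT40 Tdp1-/- cells stably complemented with human TDP1 were seeded at 400 cells/well in medium containing 20 nM camptothecin, exposed to pin-transferred compounds, and grown at 37 °C for at least 48 hr. Viability was read as ATP luminescence.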
Chronic BCR inh – qHTS Assay to Find Inhibitors of Chronic Active B-Cell Receptor Signaling | AID 493014, 2011 | Potency, µM (top dose mostly 46.1 µM), usual class: inhibitors | ABC-DLBCL IkBa-CBG/CBR reporter, luminescence ratio, 4 h | 0.05% of 340,000 active; active = well fitted inhibition curve with a large enough effect in the signal ratio, with a control signal flat, not every such curve was filed as active; inconclusive = small, poorly fitted or top-dose-only effect, or effect the other way, or a change in a side signal; the % refers to the signal ratio
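TMD8 ABC-DLBCL cells carrying doxycycline-inducible green luciferase fused to IkappaBalpha plus unfused red luciferase were exposed to compounds (up to 46 uM) for 4 hrs at 37C. Activity came from the overlap-corrected green/red luminescence ratio.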
Of the large screens only hits and unclear results are named; the others gave an inactive call. Unless noted, calls come from the whole dose curve; as a rule, active = well fitted curve in the direction sought with a large enough effect; inconclusive = small, poorly fitted or top-dose-only effect, or another doubt; inactive = no such curve, though single readings can be large; an effect the other way counts as inactive or inconclusive.

C/C(=N\Nc1nnc(-c2ccccc2)c(-c2ccccc2)n1)c1cccc([N+](=O)[O-])c1	DT40 TDP1 no CPT 8.2µM, TDP1 cell CPT 7.3µM, Chronic BCR inh inconclusive
CCOc1ccc(NS(=O)(=O)c2ccc(C(=O)N3CCCCCC3)cc2)cc1	MCF10A rerep inconclusive, DT40 TDP1 no CPT 18µM, TDP1 cell CPT 15µM
O=C(Nc1ccc(NC(=O)c2ccccc2F)cc1)c1cccs1	DT40 TDP1 no CPT inconclusive
CCC(=O)N1CCN(c2nc(-c3ccc(Cl)cc3)cs2)CC1	MCF10A rerep inconclusive, DT40 TDP1 no CPT 23µM, TDP1 cell CPT 23µM
Cc1nn(-c2ccc(N3CCOCC3)nn2)c(C)c1CCC(=O)NCc1ccccc1	none
COc1ccc(-c2noc(COC(=O)c3ccco3)n2)cc1OC	none
COC(=O)c1cc2oc(C)cc2n1CC(=O)Nc1cc(Cl)ccc1OC	TDP1 cell CPT inconclusive (no result: MCF10A rerep, SW480 rerep, IL1B secr inh, Chronic BCR inh)
Cc1ccccc1Cn1cccc1/C=C1/C(=N)N2C=CSC2=NC1=O	MCF10A rerep inconclusive, DT40 TDP1 no CPT 29µM, TDP1 cell CPT 18µM
O=C(CN(C1CCCCC1)C1CCCCC1)N1CCc2ccccc2C1	MCF10A rerep inconclusive, SW480 rerep inconclusive, IL1B secr inh -99, DT40 TDP1 no CPT 16µM, TDP1 cell CPT inconclusive, Chronic BCR inh inconclusive
CN(C)S(=O)(=O)c1ccc2nc(NC(=O)c3cccnc3)sc2c1	none (no result: Chronic BCR inh)
CCOC(=O)[C@H]1[C@H]2COc3ccc(OC)cc3[C@@H]2N2C(=O)CN(Cc3ccccc3)C(=O)[C@@]12C	DT40 TDP1 no CPT inconclusive, Chronic BCR inh inconclusive
O=C(COC(=O)C1=COCCO1)Nc1ccc(Br)cc1Br	Chronic BCR inh inconclusive
CC(C)C[C@H](NC(=O)c1nc[nH]c1C(=O)N1CCc2ccccc2C1)C(=O)OC(C)(C)C	DT40 TDP1 no CPT inconclusive, TDP1 cell CPT inconclusive
CC(C)Cn1c(SCC(=O)N2CCN(C(=O)c3ccco3)CC2)nc2ccccc2c1=O	MCF10A rerep 0.65µM
COc1ccc(CCNC(=O)c2ccc(Cn3c(=O)c4ccccc4n(Cc4cccc(Cl)c4)c3=O)cc2)cc1OC	DT40 TDP1 no CPT 10.3µM, TDP1 cell CPT 20.6µM (no result: MCF10A rerep, SW480 rerep, IL1B secr inh, Chronic BCR inh)
CCn1c(SCC(=O)N2CCN(c3ccc(F)cc3)CC2)nc2ccccc2c1=O	DT40 TDP1 no CPT inconclusive, TDP1 cell CPT 21µM
CN1C(=S)SC(C)(C)C1N(O)C(=O)Nc1ccc(Cl)cc1 (centres undefined)	DT40 TDP1 no CPT inconclusive, TDP1 cell CPT inconclusive, Chronic BCR inh inconclusive
CN(C)S(=O)(=O)N1CCC(Oc2ccc(C(=O)NCc3cnn(C)c3)cc2)CC1	DT40 TDP1 no CPT 21µM
COc1ccc(Nc2nc3c(S(=O)(=O)c4ccc(C)cc4)nnn3c3ccsc23)cc1Cl	none (no result: MCF10A rerep, SW480 rerep, IL1B secr inh, Chronic BCR inh)
CCOC(=O)N1CCN(C(=O)CN(C2CCCCC2)S(=O)(=O)c2ccc(C)cc2)CC1	DT40 TDP1 no CPT inconclusive, TDP1 cell CPT inconclusive
COCCCNC(=S)N1CCN(c2nc(-c3ccccc3)cs2)CC1	MCF10A rerep 15µM, DT40 TDP1 no CPT 12µM, TDP1 cell CPT 16µM
N#Cc1nc(COc2ccccc2Cl)oc1NCCc1ccccc1	DT40 TDP1 no CPT 16µM, TDP1 cell CPT inconclusive (no result: MCF10A rerep, SW480 rerep, IL1B secr inh, Chronic BCR inh)
CCc1c(C(=O)N2CCCN(C)CC2)csc1C	none
CCN(CC(=O)NC1CCS(=O)(=O)C1)S(=O)(=O)c1ccccc1Cl (centres undefined)	none
O=c1[nH]c2cc3c(cc2cc1CN(Cc1ccccc1)Cc1nnnn1Cc1ccco1)OCCO3	SW480 rerep inconclusive, IL1B secr inh -59, DT40 TDP1 no CPT inconclusive, TDP1 cell CPT inconclusive, Chronic BCR inh inconclusive
O=[N+]([O-])c1nccn1C1C=CC(O)C(CO)O1 (centres undefined)	none (no result: MCF10A rerep, SW480 rerep, IL1B secr inh, Chronic BCR inh)
CC(C)C[C@H](NC(=O)c1nc[nH]c1C(=O)NC(c1ccccc1)c1ccccc1)C(=O)OCc1ccccc1	DT40 TDP1 no CPT inconclusive, TDP1 cell CPT inconclusive, Chronic BCR inh inconclusive
Cc1cc(C)nc(SC2=CS(=O)(=O)c3ccccc32)n1	MCF10A rerep 16µM, SW480 rerep 21µM, IL1B secr inh -98, DT40 TDP1 no CPT 18µM, TDP1 cell CPT inconclusive
CCc1ccc(S(=O)(=O)c2nnn3c2nc(Nc2cccc(C)c2C)c2sccc23)cc1	DT40 TDP1 no CPT 20.6µM, TDP1 cell CPT 23.1µM (no result: MCF10A rerep, SW480 rerep, IL1B secr inh, Chronic BCR inh)
COc1ccc(CNCC(O)(c2ccccc2)c2ccccc2)cc1	IL1B secr inh -78.3, DT40 TDP1 no CPT 18.4µM, TDP1 cell CPT inconclusive, Chronic BCR inh inconclusive
CCN(CC(=O)Nc1c(F)cccc1F)C(=O)c1cnccn1	none
CN(CC(=O)Nc1ccc(Cl)c(C(F)(F)F)c1)C(=O)Cn1cc([N+](=O)[O-])ccc1=O	IL1B secr inh inconclusive, DT40 TDP1 no CPT inconclusive, TDP1 cell CPT inconclusive
CCOC(=O)Cn1nnnc1C(CC)N(Cc1ccccc1)Cc1cc2cc(C)ccc2[nH]c1=O (centres undefined)	TDP1 cell CPT inconclusive, Chronic BCR inh inconclusive
CCN1CCN(C(=O)c2sc3ncnc(N4CCc5ccccc5C4)c3c2C)CC1	DT40 TDP1 no CPT inconclusive, TDP1 cell CPT inconclusive
O=C1CSc2cc(Cl)ccc2N1	none (no result: Chronic BCR inh)
CC(OC(=O)CC1Sc2ccccc2NC1=O)C(=O)N(C)Cc1ccccc1 (centres undefined)	DT40 TDP1 no CPT 20.6µM, TDP1 cell CPT inconclusive (no result: Chronic BCR inh)

Screens from PubChem.
